Bioassay records (PubChem BioAssay)
AmpC detergent: blocks E. coli AmpC beta-lactamase in detergent assay. AID 485294. Potency, µM (doses to about 114 µM), inactives show top-dose activity change, negative = inhibition, actives largely listed as inhibitors. AmpC hydrolysis of nitrocefin, absorbance 480 nm, 0.01% Triton. P00811. 370,000 compounds, 0.041% hits;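 note: 0% = no-compound wells and -100% = no-enzyme wells; nearly all actives have a fitted effect of over 25% in size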
Target sequence (P00811 whole entry, looked up): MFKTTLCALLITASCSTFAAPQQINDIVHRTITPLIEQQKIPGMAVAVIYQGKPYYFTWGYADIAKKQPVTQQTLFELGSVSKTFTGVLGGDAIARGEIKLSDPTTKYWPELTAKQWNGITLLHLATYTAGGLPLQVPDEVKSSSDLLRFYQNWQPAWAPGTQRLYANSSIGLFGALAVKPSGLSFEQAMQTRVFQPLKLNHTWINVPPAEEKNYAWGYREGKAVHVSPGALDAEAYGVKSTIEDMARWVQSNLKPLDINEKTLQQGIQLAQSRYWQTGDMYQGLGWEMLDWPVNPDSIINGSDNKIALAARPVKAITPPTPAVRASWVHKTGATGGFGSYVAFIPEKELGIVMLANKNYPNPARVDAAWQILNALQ
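20 mM phosphate pH 7.0 + 0.01% (detergent screen) or 0.0001% Triton X-100; 5.3 nM AmpC reagent; cpd preinc 15 min RT; nitrocefin (800 uM stock) to start; A480 q20 s × 4 min; Activity was normalised to no-enzyme and no-compound control wells.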
Sm TGR block: blocks Schistosoma mansoni thioredoxin glutathione reductase; Potency, µM (top dose mostly 114 µM), for inactives: at the top dose activity change, negative = inhibition, most hits filed as inhibitors; Q962Y6; AID 485364; 360,000 compounds, 3% hits; purified TGR, DTNB reduction, TNB absorbance 405 nm; note: nearly all actives have a fitted effect of over 60% in size
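First, TGR (20 nM dispensed) and NADPH were mixed with compound. Second, a 15 min room-temperature incubation followed. Third, further NADPH and then DTNB were added to start the reaction. Finally, TNB absorbance was monitored kinetically.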
AmpC inh no detg: AmpC beta-lactamase inhibition without detergent; 330,000 compounds, 0.52% hits; AID 485341; P00811; AmpC nitrocefin hydrolysis, absorbance 480 nm, 0.0001% Triton; Potency, µM (series often up to 57.1 µM), inactives show at the top dose activity change, negative = inhibition, actives largely listed as inhibitors;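 note: plate controls were no compound for no effect and no enzyme for full effect; nearly all actives have a fitted effect of over 20% in size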
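AmpC (5.3 nM in the dispensed reagent) in 20 mM phosphate pH 7.0 with 0.01% (detergent screen) or 0.0001% Triton X-100 was preincubated with compounds for 15 min at room temperature. Nitrocefin was then added from an 800 uM solution, and hydrolysis was followed at 480 nm.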
FBPA Giardia inh: blocks Giardia fructose-bisphosphate aldolase activity. A8B2U2. purified Giardia FBPA. Potency, µM (series often up to 59.6 µM), without a hit: at the top dose activity, negative = inhibition, hits mostly inhibitors. 290,000 compounds, 0.71% hits; note: nearly all actives have a fitted effect of over 55% in size
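40 nM FBPA preincubated 10 min at RT with compound (up to 57.5 uM final), then substrate plus GAPDH/TPI/NAD/arsenate coupling and diaphorase/resazurin added. Fluorescence read after 20 min at RT, 525/598 nm.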
Active calls of the source: *; ? = inconclusive; . = no result given. A selection: hits, their analogues and other compounds. The true share with any hit is near 3.6%. Calls come from the whole dose curve; as a rule, active = well fitted curve in the direction sought with a large enough effect; inconclusive = small, poorly fitted or top-dose-only effect, or another doubt; inactive = no such curve, though single readings can be large; an effect the other way counts as inactive or inconclusive. Unless noted, % is set by controls: 0 for no effect and ±100 for the full control effect; potency is the fitted concentration of half-maximal effect.

SMILES | AmpC detergent | Sm TGR block | AmpC inh no detg | FBPA Giardia inh
CCOC(=O)C(NS(=O)(=O)c1ccccc1)(C(F)(F)F)P(=O)(OC(C)C)OC(C)C (stereo unspecified) | -12% | 35µM* | -1% | 1%
O=c1ccc(-c2ccc(S(=O)(=O)NCC3CCN(Cc4ccccc4F)CC3)s2)n[nH]1 | 1% | 6% | 33% | .
Cc1ccc(-c2csc(NC(=S)NC(=O)/C=C/c3ccco3)n2)cc1 | 0% | -14% | 4µM* | .
O=C(Nc1cccnc1)Nc1ccc(Cl)cc1Cl | 2% | 19% | -35% | 1%
Cc1c(/C(O)=C2/C(=O)C(=O)N(CCN3CCOCC3)C2c2cccs2)cnn1-c1ccccc1 (stereo unspecified) | 0% | 35µM* | 0% | 11%
CCN(CC)S(=O)(=O)c1ccc(C(=O)/C=C/c2ccc(-c3ccc([N+](=O)[O-])cc3)o2)cc1 | -1% | 16µM* | -33% | 0%
COc1ccc(CNc2nc(-c3ccc(N(C)C)cc3)nc3ccccc23)c(OC)c1 | . | . | . | 18µM*
Cc1nn(C)c(C)c1S(=O)(=O)N(CC(=O)NCCc1ccccc1)c1ccc(C(C)C)cc1 | 16% | 0% | . | .
Cc1ccc(C2C=C(c3ccc(Cl)cc3)Nc3nc(NC(=O)c4ccco4)nn32)cc1 (stereo unspecified) | 5% | 13µM* | . | .
CCOC(=O)C1=C(C)C/C(=N\NC(=O)c2ccccc2O)CC1 | -2% | ? | -31% | ?
O=C(NCCO)C(=O)Nc1cc2c3c(c1)CC(=O)N3CCC2 | 2% | 4% | 33% | 12%
CCOCc1c(C(=O)Nc2ccccc2N2CCN(C)CC2)oc2ccccc12 | -14% | -1% | 173% | .
O=C(O)c1cc(Nc2cc(Cl)c3nonc3c2[N+](=O)[O-])ccc1O | -9% | 0.1µM* | -21% | 19%
O=C(C1CCN(C2CC(=O)N(Cc3ccccc3)C2=O)CC1)N1CCCCCC1 (stereo unspecified) | -3% | 22µM* | 118% | 1%
COCCN=c1scc(-c2ccco2)n1/N=C/c1ccc(O)c(O)c1O | -5% | 13µM* | ? | 18µM*
O=C(NCc1ccccc1)C1Cc2ccccc2CN1C(=O)c1ccco1 (stereo unspecified) | 9% | 35µM* | -21% | 0%
C=C[C@]1(C)Cc2occ(C)c2C[C@H]1C(=C)C(=O)O | . | . | . | -3%
O=C(CCCN1C(=O)/C(=C\c2cccs2)SC1=S)Nc1cccc(C(=O)O)c1 | 0% | 2% | -16% | 17%
COC(=O)Cn1c(=NC(=O)c2ccc3c(c2)OCCO3)sc2ccccc21 | 13% | 2% | . | .
COCCn1c(=O)[nH]c(=O)c2c1nc(-c1ccc(-c3ccc(Cl)cc3[N+](=O)[O-])o1)n2Cc1ccccc1 | -1% | 50µM* | 7.9µM* | ?
O=C(Cc1ccccc1)NCC(=O)N1CCN(c2ccccc2)CC1 | -2% | -10% | 21% | .
O=C(NCCCN1CCCC1=O)C(=O)NCC1OCCCN1S(=O)(=O)c1cc(F)ccc1F (stereo unspecified) | 0% | -18% | 36% | .
CCCOc1ccc(Cl)cc1/C=C1/C(=O)ON=C1C | -12% | 14µM* | -11% | -16%
Cc1ccsc1-c1nc(CN2CCN(C)C(=O)[C@@H]2C)c(C)o1 | -2% | 32µM* | 18% | 0%
Cc1ccc(NC(CC(=O)c2ccccc2)C(=O)O)cc1Cl (stereo unspecified) | -6% | 0.79µM* | -45% | -20%
SMILES | AmpC detergent | Sm TGR block | AmpC inh no detg | FBPA Giardia inh
O=C1CSC(=S)N1/N=C/c1cccnc1 | -2% | 6.3µM* | -12% | ?
COc1ccc(/C=C/C(=O)Nc2sc(C)c(C)c2C(=O)O)cc1 | 12% | 4% | . | .
COc1cc(C(=O)NC(=S)Nc2ccc([N+](=O)[O-])cc2C)cc(OC)c1OC | -9% | -1% | -20% | ?
O=C(Nc1ccccc1Oc1ccccc1)c1cccs1 | ? | 14% | -23% | 3%
Cc1ccc(S(=O)(=O)N2CCC(C(=O)NNC(=O)c3cccnc3)CC2)cc1 | 5% | 10% | 1% | 1%
Cc1ccccc1NC(=O)c1sc2nc3c(cc2c1N)CN(Cc1ccccc1)CC3 | 15% | 79µM* | . | .
CC1(C)CC(=O)c2c(oc3cc(O)c(O)cc23)C1 | -7% | ? | -32% | 3.2µM*
CC(C)[C@H]1CN=C2N(CCNC(=O)CCC3CCCCC3)[C@H](Cc3ccc(O)cc3)CN21 | 4% | 7.9µM* | 15% | -9%
O=C1CC(c2ccc(O)cc2)Oc2cc(O)cc(O)c21 (stereo unspecified) | -20% | -14% | -30% | 8%
